Screening data (PubChem)
CYP2C9 activ: activators of human CYP2C9; P11712; recombinant CYP2C9, luciferin-H conversion, luminescence; stronger effect = higher value; factor 1 = untreated enzyme, 0 = blocked; activation factor at 5 µM; 1.4% of 96,000 active;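 active = activation factor of 2 or more for CYP2C9 at a 5 µM dose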;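 also: 0 = sulfaphenazole-blocked wells and 1 = vehicle-only wells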
CYP2C9 inhib: human CYP2C9 inhibition | CYP2C9 Supersomes, luciferin-H conversion, luminescence | inhibition, % at 5 µM | 20% of 96,000 active | AID 777;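 active = blocking of liver enzyme CYP2C9 beyond about 50% at 5 µM, limit read from the data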
CYP2C19 act: increases human CYP2C19 enzyme activity; P33261; recombinant CYP2C19, luciferin-H EGE luminescence; stronger effect = higher value; 0 = fully inhibited enzyme, 1 = untreated enzyme; activation factor at 5 µM; 96,000 tested, under 10 active; AID 1025;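 active = activation factor of at least 2 at 5 µM in the primary screen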;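 also: 0 = wells with 2.5 mM tranylcypromine and 1 = vehicle-only wells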
Target sequence (P33261 whole entry, looked up): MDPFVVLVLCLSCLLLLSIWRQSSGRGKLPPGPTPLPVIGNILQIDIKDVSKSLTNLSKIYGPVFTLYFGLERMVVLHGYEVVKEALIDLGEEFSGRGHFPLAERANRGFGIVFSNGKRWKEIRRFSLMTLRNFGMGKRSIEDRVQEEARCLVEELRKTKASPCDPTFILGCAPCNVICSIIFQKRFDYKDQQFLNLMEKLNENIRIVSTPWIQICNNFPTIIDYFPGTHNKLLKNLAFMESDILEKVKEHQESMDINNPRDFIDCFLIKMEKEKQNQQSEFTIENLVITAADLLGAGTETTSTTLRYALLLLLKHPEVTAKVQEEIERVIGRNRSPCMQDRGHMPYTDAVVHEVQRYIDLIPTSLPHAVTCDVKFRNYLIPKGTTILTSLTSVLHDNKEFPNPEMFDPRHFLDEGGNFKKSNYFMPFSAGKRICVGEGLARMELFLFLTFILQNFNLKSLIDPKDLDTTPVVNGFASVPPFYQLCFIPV
CYP2C19 inh: inhibitors of human CYP2C19. CYP2C19 Supersomes, luciferin-H EGE luminescence, 30 min. inhibition, % at 5 µM. P33261. 21% of 96,000 active;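 active = CYP2C19 inhibition above a set limit at 5 µM in the primary screen, cut at about 50% in these data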;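 also: plate controls were negative control wells for no effect and 2.5 mM tranylcypromine positive control for full effect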
PLAP activator: activates human placental alkaline phosphatase | activation fold at 20 µM | purified PLAP enzyme, luminescent substrate read-out; stronger effect = higher value | P05187 | 1.2% of 96,000 active; in the data active = activation fold above about 2
Numbers without * were called inactive. Sampled rows, rich in hits. Any-hit rate of the full collection: about 31%.

`Cc1sc(C(=O)NCc2cccnc2)c2nc(C)n(CC(=O)NCc3cccnc3)c(=O)c12` gave CYP2C9 activ 0, CYP2C9 inhib 96.8*, CYP2C19 act 0.4, CYP2C19 inh 58.9* and PLAP activator 0.7.
`Cn1c(C(=O)N2CCN(Cc3ccc4c(c3)OCO4)CC2)cc2sccc21` gave CYP2C9 activ 1, CYP2C9 inhib 3.5, CYP2C19 act 0.3, CYP2C19 inh 70.0* and PLAP activator 1.4.
`Cc1ccccc1OCC(=O)NNC(=O)c1ccc(-c2ccccc2)cc1` gave CYP2C9 activ 1.2, CYP2C9 inhib -23.8, CYP2C19 act 0.8, CYP2C19 inh 15.8 and PLAP activator 1.1.
`COc1ccccc1C(=O)Nc1ccc(S(=O)(=O)Nc2cc(C)nc(C)n2)cc1` gave CYP2C9 activ 0.4, CYP2C9 inhib 55.9*, CYP2C19 act 1, CYP2C19 inh 0.2 and PLAP activator 1.6.
Screening COc1cc2c(cc1OC)CN(CC(=O)NC(=O)NCc1ccco1)CC2 returned CYP2C9 activ 1, CYP2C9 inhib -1.2, CYP2C19 act 1, CYP2C19 inh -0.9 and PLAP activator 1.4.
Screening O=C(CN1CCC2(CC1)OCCO2)c1c[nH]c2ccccc12 returned CYP2C9 activ 1, CYP2C9 inhib 3.1, CYP2C19 act 0.2, CYP2C19 inh 81.0* and PLAP activator 1.
Screening COC(=O)c1ccc(NC(=O)CSc2n[nH]c(-c3ccncc3)n2)cc1 returned CYP2C9 activ 0.1, CYP2C9 inhib 94.6*, CYP2C19 act 0.6, CYP2C19 inh 39.9 and PLAP activator 1.1.
COc1ccccc1NC(=O)C(=O)NCC1COc2ccccc2O1 (stereo not drawn) was read as CYP2C9 activ 1.5, CYP2C9 inhib -45.7, CYP2C19 act 0.7, CYP2C19 inh 32.5 and PLAP activator 0.9.
`O=C1CCC(C(=O)OCc2c(Cl)cccc2Cl)N1` (stereo not drawn) gave CYP2C9 activ 1.2, CYP2C9 inhib -15.8, CYP2C19 act 1.1, CYP2C19 inh -9.4 and PLAP activator 0.9.
COc1cc(OC)cc(C(=O)NC(=S)Nc2cccnc2)c1 was read as CYP2C9 activ 0.2, CYP2C9 inhib 77.8*, CYP2C19 act 0.2, CYP2C19 inh 76.2* and PLAP activator 1.
`CCc1cc[n+](-c2nc3ccccc3nc2C(=C=[N-])C#N)cc1` gave CYP2C9 activ 1, CYP2C9 inhib 1.1, CYP2C19 act 1.1, CYP2C19 inh -5.1 and PLAP activator 0.8.
CC(C)(C)C(=O)CSc1nnc(-c2cccs2)n1CC1CCCO1 (stereo not drawn) was read as CYP2C9 activ 1, CYP2C9 inhib -0.1, CYP2C19 act 0.4, CYP2C19 inh 56.3* and PLAP activator 1.
O=C(Nc1ccc(S(=O)(=O)N2CCOCC2)cc1)C1COc2ccccc2O1 (stereo not drawn) was read as CYP2C9 activ 0.8, CYP2C9 inhib 16.3, CYP2C19 act 1, CYP2C19 inh 3.2 and PLAP activator 0.9.
`Cc1ccc2nc(Cc3ccc(N)cc3)oc2c1` gave CYP2C9 activ 0.7, CYP2C9 inhib 31.5, CYP2C19 act 0.3, CYP2C19 inh 69.2* and PLAP activator 0.9.
CC(C)(C)NC(=O)C(=O)N/N=C/c1cccs1 was read as CYP2C9 activ 0.7, CYP2C9 inhib 32.8, CYP2C19 act 0.9, CYP2C19 inh 10.3 and PLAP activator 0.9.
For Cc1ccc(SC(C)C(=O)Nc2ccncc2)cc1 (stereo not drawn) the results were CYP2C9 activ 0, CYP2C9 inhib 96.6*, CYP2C19 act 0, CYP2C19 inh 99.6* and PLAP activator 0.9.
CCOC(=O)c1cccc(NC(=O)CSc2nnc(COc3ccccc3)n2CC)c1 was read as CYP2C9 activ 0.4, CYP2C9 inhib 62.6*, CYP2C19 act 0.4, CYP2C19 inh 57.8* and PLAP activator 1.
`CCOc1cc(C2NC(=O)NC(O)(C(F)(F)F)C2C(=O)c2ccc(OC)cc2)ccc1O` (stereo not drawn) gave CYP2C9 activ 0.9, CYP2C9 inhib 8.2, CYP2C19 act 0.9, CYP2C19 inh 11.3 and PLAP activator 1.2.
`O=C(Nc1ncnc2sc3c(c12)CCCCC3)c1ccccc1` gave CYP2C9 activ 0.8, CYP2C9 inhib 16.7, CYP2C19 act 0.5, CYP2C19 inh 51.3* and PLAP activator 1.
For COc1cc(CNC2CCCCCC2)cc(OC)c1OC the results were CYP2C9 activ 1.2, CYP2C9 inhib -21.4, CYP2C19 act 1, CYP2C19 inh 1.7 and PLAP activator 1.
For O=S(=O)(c1cccs1)N1CCCc2ccccc21 the results were CYP2C9 activ 2.1*, CYP2C9 inhib -112.6, CYP2C19 act 0.2, CYP2C19 inh 84.6* and PLAP activator 0.7.
Screening CCCCn1c(SCC(=O)NCc2ccco2)nnc1-c1ccco1 returned CYP2C9 activ 1.1, CYP2C9 inhib -6.5, CYP2C19 act 0.9, CYP2C19 inh 5.0 and PLAP activator 1.1.
COCCCn1c2nc3ccccc3nc2c2c(=O)n(Cc3cccs3)cnc21 was read as CYP2C9 activ 1, CYP2C9 inhib -0.1, CYP2C19 act 1.1, CYP2C19 inh -9.3 and PLAP activator 1.1.
COc1ccc(NC(=O)c2cccc(N3C(=O)NC4CC3(C)Oc3ccccc34)c2)cc1 (stereo not drawn) was read as CYP2C9 activ 0.1, CYP2C9 inhib 89.8*, CYP2C19 act 0.1, CYP2C19 inh 88.7* and PLAP activator 1.8.
For COc1cc(-c2csc(C)n2)ccc1O the results were CYP2C9 activ 1.1, CYP2C9 inhib -13.4, CYP2C19 act 0.9, CYP2C19 inh 6.0 and PLAP activator 0.9.
For Cc1ccc(S(=O)(=O)c2nc(Nc3nccs3)sc2Cl)cc1 the results were CYP2C9 activ 0.4, CYP2C9 inhib 60.4*, CYP2C19 act 0.3, CYP2C19 inh 67.9* and PLAP activator 0.9.
For CCCC(=O)N(Cc1cc2cc(C)ccc2[nH]c1=O)c1ccccc1OC the results were CYP2C9 activ 0.8, CYP2C9 inhib 21.4, CYP2C19 act 1, CYP2C19 inh 4.6 and PLAP activator 1.3.
`COc1ccccc1N1CCN(Cc2nc(N)nc(Nc3ccc(C)cc3)n2)CC1` gave CYP2C9 activ 1, CYP2C9 inhib 0.9, CYP2C19 act 0.5, CYP2C19 inh 48.6 and PLAP activator 1.1.
For CC1Cc2ccccc2N1C(=O)CSc1nnc(NC(=O)Cc2cccs2)s1 (stereo not drawn) the results were CYP2C9 activ 0.9, CYP2C9 inhib 5.6, CYP2C19 act 0.9, CYP2C19 inh 13.4 and PLAP activator 1.1.
O=C(Nc1ccccc1)N1CCC(C(=O)N(Cc2ccco2)Cc2cccs2)CC1 was read as CYP2C9 activ 0.7, CYP2C9 inhib 30.3, CYP2C19 act 0.8, CYP2C19 inh 17.8 and PLAP activator 1.1.
`O=C(/C(=C/O)N=Nc1ccccc1)c1ccncc1` gave CYP2C9 activ 0.3, CYP2C9 inhib 67.7*, CYP2C19 act 0, CYP2C19 inh 96.4* and PLAP activator 1.
